Screening results deposited in PubChem by National Center for Advancing Translational Sciences (NCATS).
Most compounds without a hit are left out; they make up all but 21% or so of the library.
Pf growth 96h: inhibits malaria parasite growth, 96 h | P. falciparum luciferase reporter growth, 96 h | Potency, µM (doses to about 28.7 µM), without a hit: at the top dose activity change, negative = inhibition, most hits filed as inhibitors | hit rate 6.9% among 320,000; further: potency means the concentration at half of the fitted maximal effect; on the % scale 0 is the no-effect control and ±100 the full control effect
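Plates of compound plus infected erythrocytes (2% hematocrit, 0.05% parasitemia final) incubate 96 hours, 37 C, 5% CO2. Detection reagent added; reduced luminescence from the parasites' luciferase reporter flags inhibition.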
SARS PLP yeast: SARS-CoV PLP inhibition in yeast. Potency, µM (doses to about 32.9 µM), for inactives: at the highest dose activity, positive = growth rescue, hits mostly activators. hit rate 0.19% among 330,000. S. cerevisiae expressing SARS-CoV PLpro, growth rescue; calls by dose curve; further: potency means the concentration at half of the fitted maximal effect; 0% is about no effect; nearly all actives have a fitted effect of over 55% in size
NS1 function inh: influenza NS1 inhibition. Potency, µM (highest dose often 46.1 µM), for inactives: top-dose activity, positive = more growth. hit rate 0.4% among 270,000. AID 2326; calls by dose curve; further: potency means the concentration at half of the fitted maximal effect; actives are rising curves; nearly all actives have a fitted effect of over 50% in size
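Compounds were scored for reversing the slow growth caused by influenza A NS1 in S. cerevisiae, measured by optical density at 600 nm. Assay medium contained 2% galactose at pH 6.0; NS1-free yeast of the same strain were the positive control.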
Shiga toxin inh: Shiga toxin inhibition | Vero cells, Shiga toxin protein synthesis inhibition reporter | inhibition, % at 38.7 µM | hit rate 9.2% among 290,000 | AID 2315; in the data active means inhibition mostly above about 28%, no sharp cut-off; inactive means mostly below about 43%; further: 0% is about no effect
Pf growth 48h: inhibits P. falciparum growth in the first generation, 48 h. P. falciparum luciferase growth in erythrocytes, 48 h. hit rate 5.9% among 310,000. AID 504832. Potency, µM (highest dose often 28.7 µM), inactives show top-dose activity change, negative = inhibition, actives largely listed as inhibitors; further: potency means the concentration at half of the fitted maximal effect; on the % scale 0 is the no-effect control and ±100 the full control effect
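Firefly luciferase activity from engineered P. falciparum reports growth; inhibitors lower the luminescent signal. Cultures contained 2% hematocrit erythrocytes at 0.1% final parasitemia.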
Cycloheximide cs: counter-screen hit for Shiga toxin inhibitors, cycloheximide. max response, %. AID 2314. hit rate 12% among 300,000. cell reporter, cycloheximide protein synthesis inhibition counterscreen; in the data active means max response mostly above about 13%, no sharp cut-off; inactive means mostly below about 14%; further: read at 38.3 µM for the half of the compounds with a filed dose; 0% is about no effect
An asterisk follows results filed as active; ? = inconclusive; nt = no result shown; [ ] = remark or other dose. Unless noted, the call rests on the fitted dose curve; in most records, active means well fitted inhibition curve with a large enough effect; inconclusive means small, poorly fitted or top-dose-only effect, or another doubt; inactive means no such curve, though single readings can be large or run the other way.

SMILES	Pf growth 96h	SARS PLP yeast	NS1 function inh	Shiga toxin inh	Pf growth 48h	Cycloheximide cs
C#CCSc1nc2sc3c(c2c(=O)n1C)CCC3	53.2%	0.9%	3.0%	18.7	?	12.3
CCCCN(C)C(=O)c1cc2cc3ccc(OC)cc3nc2o1	-21.9%	-1.4%	-13.6%	79.3*	9.7%[0.00184 µM]	28.9*
COCCNc1nnc(SC(C)C(=O)Nc2ccc(-c3nc4ccc(C)cc4s3)cc2)s1 (stereo not drawn)	?	16.7%	28.7%	93.2*	5.4%	28.2*
N#C/C(=C\c1ccccn1)c1ccccn1	8.28µM*	0.0%	-12.6%	60.7*	?	33.0*
O=C(CSc1ccc(-c2ccccc2)nn1)N1CCCCC1	7.7%	-6.2%	nt	71.6*	85.6%	30.9*
Cc1nn2c(N3CCOCC3)cc(C(C)(C)C)nc2c1-c1ccc(Cl)cc1	-6.9%	1.8%	3.3%	2.5	-16.7%	-0.8
Cc1ccccc1NC(=O)c1cc(C(=O)c2cc(Cl)ccc2O)cn(-c2ccccc2C)c1=O	0.738µM*	-18.8%	16.5%	46.1*	0.465µM*	39.2*
CC(C)(C)NC(=O)C(c1cccs1)N(C(=O)c1csnn1)c1cccc(F)c1 (stereo not drawn)	9.3%	-0.2%	-2.3%	-3.7	-19.7%	-1.0
O=C(NC(=S)Nc1ccccc1)c1cc(-c2ccccc2)nc2ccccc12	10.4µM*	-8.3%	?	-3.0	?	2.7
Cc1cccc(C)c1OCc1cc(C(=O)N(C)Cc2cc(C3CC3)n[nH]2)no1	5.0%	-3.6%	-26.2%	50.2*	?	32.1*
CCN1CC(CCN2CCOCC2)C(c2ccccc2)(c2ccccc2)C1=O (stereo not drawn)	2.8%	nt	nt	nt	?	nt
CC1CN(c2nc3ccccn3c(=O)c2/C=C(\C#N)S(=O)(=O)c2ccccc2)CC(C)O1 (stereo not drawn)	63.4%	0.8%	-12.2%	-7.4	-12.3%	1.8
CCC(C)(C)NC(=O)C(c1cccnc1)N(C(=O)c1csnn1)c1ccc(C)cc1 (stereo not drawn)	-2.9%	0.0%	1.7%	3.3	?	-0.5
O=C(NCc1ccco1)c1ccc(Cn2c(=O)c3sccc3n(Cc3cccc(F)c3)c2=O)cc1	2.62µM*	0.4%	?	22.4	nt	25.8*
CC(=O)Oc1ccc(N2C(=O)C3C4C=CC(CO)(O4)C3C2=O)cc1 (stereo not drawn)	17.1%	-30.8%	-201.6%	14.5	nt	16.1
CNC(=O)c1c(Br)cnn1-c1ccc(C)cc1	148.1%	-0.4%	-2.6%	42.5*	105.4%	35.0*
CCOC(=O)N1CCN(C(=O)COC(=O)c2ccc(N(C)C)cc2)CC1	nt	6.7%	nt	nt	nt	nt
COc1cccc(-c2ccc(SCC(=O)c3ccccc3)nn2)c1	10.4%	-3.1%	nt	48.1*	3.0%	21.2
N#C/C(=C/c1cccs1)c1ccccn1	75.3%	-6.6%	-4.3%	72.5*	98.2%	34.9*
Cc1cccc(CSc2ccc(S(=O)(=O)N3CCCC3)cn2)c1	6.57µM*	10.3%	nt	nt	?	nt
CCN(CC(=O)Nc1cccc(OC)c1)C(=O)c1cccc(S(=O)(=O)N2CCc3ccccc32)c1	?	-1.0%	nt	nt	11.7µM*	nt
CC1CCCN(c2ccc(C(=O)NCC3CCCO3)cn2)C1 (stereo not drawn)	-5.0%	-2.8%	-9.1%	52.1	52.5%	24.8*
COc1cc(NC(=O)Cc2ccc(F)cc2)cc(OC)c1OC	12.5%	0.8%	nt	19.3	-1.1%	5.2
CN(C)/C=N/c1c(C#N)cnn1-c1ncnc2sc(-c3ccccc3)cc12	10.4µM*	-13.8%	-6.8%	-16.1	?	-5.9
Cc1[nH]n(-c2ccc(F)cc2)c(=O)c1C=Nc1ccc(S(=O)(=O)N(C)C)cc1	6.3%	4.9%	-1.3%	2.9	-10.0%	11.5
COc1ccccc1NC(=O)N(CCN(C)C)Cc1cc2cc(C)ccc2[nH]c1=O	-18.4%	-3.6%	-2.7%	-17.2	-4.6%	-5.8
CCN1CCN(C(=O)c2cc3ccc(OC)cc3[nH]2)CC1	130.3%	1.5%	1.9%	60.2*	99.5%	30.5*
COc1ccc(CN(C)CC(=O)Nc2ccccc2C(F)(F)F)c(OC)c1	61.8%	-23.4%	3.8%	7.4	10.3%	-3.0
